Pf apPOL block: Pf-apPOL DNA polymerase inhibition; Recombinant Pf-apPOL, molecular beacon fluorescence, 1.5 h; AID 1794808; 210,000 compounds, 0.25% hits; inhibition, % at 10 µM
mHTT-CaM PPI inh: mHTT-calmodulin interaction abrogation; P42858; AlphaScreen His-mHTT/GST-CaM binding, luminescence; inhibition, % at 15 µM; 190,000 compounds, 3.6% hits
A number is an active result; n = inactive; x = no result given; + = active, no number. Rows were chosen to be rich in hits. Some 3.5% of all compounds tested hit in one or more screens of this group. Cut-off read from the data, not from the text of the source: active = inhibition above about 50%; inactive = the rest.

SMILES | Pf apPOL block | mHTT-CaM PPI inh
OC[C@@H]1[C@@H](c2ccc(F)cc2)C(c2ccc(F)cc2)=NN1c1ccccc1 | n | 89
COc1ccc(C2/C=C\CN(C(=O)Nc3ccc(C(F)(F)F)cc3)CC(=O)N2Cc2ccc(F)cc2)cc1 (stereo not given) | n | 59
O=C(NC(Nc1ccccc1)C(Cl)(Cl)Cl)c1ccc(Br)cc1 (stereo not given) | n | 57
O=C(CSc1nccn1-c1cccc(Cl)c1)Nc1cccc(C(F)(F)F)c1 | n | 61.0
CCc1cccc(C)c1NC(=O)COc1ccc(Cl)cc1C | n | n
Cc1cc(C)n(-c2nc(-c3ccc(F)cc3)cs2)n1 | n | n
O=C(NC1CS(=O)(=O)CC1Cl)c1cccc(C(F)(F)F)c1 (stereo not given) | n | n
CCN(CC)Cc1c(O)c(CN(CC)CC)c2oc(-c3ccccc3)cc(=O)c2c1O | n | 100
CC(=O)Nc1cccc(N2CC(C(=O)Nc3cc(Cl)ccc3C)CC2=O)c1 (stereo not given) | n | n
CCOc1ccc(CCNC(=O)c2ccc3c(c2)NC(=O)C2CCCCN32)cc1OCC (stereo not given) | n | n
CC1=NS(=O)(=O)N(C)C=C1C(=O)OCCC(C)C | n | n
COc1ccc(-n2nc(C(=O)Nc3ccc(C(F)(F)F)cc3)c3ccccc3c2=O)c(OC)c1 | n | n
CCOc1ccc2c3c(c(=O)oc2c1OCC)CCC3 | n | n
CN1C(=O)C2CCCCN2c2ccc(C(=O)N3CCC(Cc4ccccc4)CC3)cc21 (stereo not given) | n | 87.4
CCCn1cnnc1C1CCCCN1S(=O)(=O)c1cccc(C#N)c1 (stereo not given) | n | n
CC(C)COc1ccc2c(c1)Sc1ccccc1N2CCN(C)C | n | 92.6
Cc1cccc(/C=C2\N=C(c3cccc(Br)c3)OC2=O)c1 | n | n
CCc1ccc(C(=O)Nc2cnc(N3CCCC3)nc2)cc1 | n | n
Cc1cc(NC(=O)Cn2c(=O)n(Cc3ccc4c(c3)OCO4)c(=O)c3ccccc32)n[nH]1 | n | n
N/C(Cc1ccc(Cl)c(Cl)c1)=N\OC(=O)c1ccc2c(c1)OCO2 | n | n
CN(Cc1ccccc1)S(=O)(=O)c1ccc(F)c(C(=O)Nc2ccc(F)c(F)c2)c1 | n | n
COc1cc2c(c([N+](=O)[O-])c1)NC(c1ccc(Br)cc1)C1CC=CC21 (stereo not given) | n | n
Fc1ccc(C2=Nc3ccc(F)cc3NC(c3ccccc3)=N2)cc1 | n | n
CNC(=O)c1cc(Nc2nnc(-c3ccc(C)cc3)c3ccccc23)ccc1OC | n | 71.6
O=C(Nc1ccccc1)c1cccc2c3c([nH]c12)CCCC3 | n | 76
SMILES | Pf apPOL block | mHTT-CaM PPI inh
CCc1nc2c(NS(=O)(=O)C(C)C)cccn2n1 | n | n
Cc1c(Cl)cccc1NC(=O)N1CC2CCCN2c2ccccc21 (stereo not given) | n | 76.8
CCc1ccccc1N1CC(c2nc3ccccc3n2C)CC1=O (stereo not given) | n | n
CCN1CCn2cc(C(=O)N3CCN(c4ccccc4)CC3)nc2C1 | n | n
CCOc1ccc(/C=c2\sc3nc(-c4cccs4)nn3c2=O)cc1OC | n | n
O=C(Nc1nc(CCC(=O)N2CCN(c3ccccn3)CC2)cs1)c1ccco1 | n | n
NNc1nc(N)c2c(n1)-c1ccccc1CC21CCCCC1 | n | 100.3
O=C1CSC(c2cn(-c3ccccc3)nc2-c2ccc(Cl)cc2)N1Cc1cccnc1 (stereo not given) | n | 58.0
CCC(CC)NC(=O)c1ccc2[nH]c3c(c2c1)CN(C(C)=O)CC3 | n | n
CC(=NOC(=O)c1ccsc1)c1oc(C)nc1C | n | x
O=C(Cn1ccc2ccc(N3CCCCCC3)nc21)NC1CCCCC1 | n | 50
Cc1cc(C2CCCN2C(=O)c2cc(C(F)(F)F)n(C)n2)on1 (stereo not given) | n | n
O=[N+]([O-])c1ccc(NN=Cc2ccccc2)c([N+](=O)[O-])c1 | n | x
O=C(CC1CCCC1)N1CC(OCc2ccc(F)cc2)C1 | n | n
Cc1noc(C)c1S(=O)(=O)Oc1ccc(Cl)cc1 | n | x
N#CC1=C(S)NC(O)(c2ccccc2)C([n+]2ccccc2)C1c1ccccc1F (stereo not given) | n | 56.0
N#CCC[C@H]1CC[C@]2(CCCN(Cc3ccccc3)C2)O1 | n | n
COc1ccc(CCC(=O)Nc2c(C)nn(Cc3ccccc3Cl)c2C)cc1 | n | n
CC(=O)Nc1cc(C(=O)N2CCN(c3cccc(C)c3)CC2)c2ccc(C)nc2c1 | n | 68
Cc1ncnc2c1CCC(=O)N2CCN1CCCCC1C (stereo not given) | n | n
O=C(CSc1nc2ccccc2[nH]1)c1ccc2c(c1)OCO2 | n | n
Cn1nc(C(=O)NCc2ccc3c(c2)OCO3)c2c1CCN(C(=O)c1cccs1)C2 | n | n
C[N+](C)(C)CC(O)COc1ccc(C23CC4CC(CC(C4)C2)C3)cc1 (stereo not given) | n | n
CC(C)S(=O)(=O)c1ccc(CC(=O)NCC(O)c2ccc(C(F)(F)F)cc2)cc1 (stereo not given) | n | n

Screening data: PubChem BioAssay, University of Kansas High Throughput Screening Laboratory
